# Shown are actives, neighbours in structure and some others; about 21% of the full set was active somewhere.
# CHX counter = counter-screen for Shiga toxin inhibitors: cycloheximide protein synthesis inhibition. max response, %. cell reporter, cycloheximide protein synthesis inhibition counterscreen. 12% of 300,000 active; in the data active = max response mostly above about 13%, no sharp cut-off; inactive = mostly below about 14%; note: read at 38.3 µM for the half of the compounds with a filed dose; 0% is about no effect
# SARS PLP yeast = blocks SARS-CoV papain-like protease in a yeast assay; 0.19% of 330,000 active; Potency, µM (top dose mostly 32.9 µM), without a hit: at the top dose activity, positive = growth rescue, usual class: activators; S. cerevisiae expressing SARS-CoV PLpro, growth rescue; calls by dose curve; note: potency is the fitted concentration of half-maximal effect; 0% is about no effect; nearly all actives have a fitted effect of over 55% in size
# NS1 function inh = influenza NS1 inhibition; 0.4% of 270,000 active; Potency, µM (series often up to 46.1 µM), for the others: at the top dose activity, positive = more growth; AID 2326; calls by dose curve; note: potency is the fitted concentration of half-maximal effect; actives are rising curves; nearly all actives have a fitted effect of over 50% in size
#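 A cell-based growth assay was used: compounds that relieve NS1-induced slow growth of budding yeast raise OD600. Assay medium was yeast nitrogen base with ammonium sulphate and -URA supplement, pH 6.0, with 2% galactose.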
# Shiga inhibitor = blocks Shiga toxin action in Vero cells | Vero cells, Shiga toxin protein synthesis inhibition reporter | inhibition, % at 38.7 µM | 9.2% of 290,000 active; in the data active = inhibition mostly above about 28%, no sharp cut-off; inactive = mostly below about 43%; note: 0% is about no effect
# Pf growth 96h = P. falciparum growth inhibition at 96 hours; Potency, µM (highest dose often 28.7 µM), for the others: at the top dose activity change, negative = inhibition, usual class: inhibitors; 6.9% of 320,000 active; P. falciparum luciferase reporter growth, 96 h; note: potency is the fitted concentration of half-maximal effect; % is set by controls: 0 for no effect and ±100 for the full control effect
#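 P. falciparum expressing integrated firefly luciferase, in erythrocytes at 2% hematocrit, 0.05% parasitemia, incubated with compounds 96 h at 37 C, 5% CO2. Growth inhibition read as loss of luminescence; two-generation exposure targets delayed-death apicoplast inhibitors.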
# Pf growth 48h = inhibits P. falciparum growth in the first generation, 48 h; P. falciparum luciferase growth in erythrocytes, 48 h; Potency, µM (series often up to 28.7 µM), for the others: top-dose activity change, negative = inhibition, most hits filed as inhibitors; 5.9% of 310,000 active; note: potency is the fitted concentration of half-maximal effect; % is set by controls: 0 for no effect and ±100 for the full control effect
#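 Growth was read as firefly luciferase luminescence after a 48 h, 37 C, 5% CO2 exposure of compounds to reporter-bearing P. falciparum cultures (0.1% parasitemia, 2% hematocrit final) in Albumax-supplemented RPMI 1640.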
# * hit, by the source's call; ? = inconclusive; · = not tested or not shown. Unless noted, calls come from the whole dose curve; as a rule, active = well fitted inhibition curve with a large enough effect; inconclusive = small, poorly fitted or top-dose-only effect, or another doubt; inactive = no such curve, though single readings can be large or run the other way.
SMILES,CHX counter,SARS PLP yeast,NS1 function inh,Shiga inhibitor,Pf growth 96h,Pf growth 48h
O=S(=O)(NC1=NCCCCC1)c1ccc2ccccc2c1,23*,18%,-5%,21,35%,29%
CN(C)S(=O)(=O)c1cccc(NC(=O)COC(=O)c2cccn2C)c1,23,-1%,·,14,1%,23%
COc1cccc(C(=O)NCCCNC(=O)c2ccccn2)c1,6,-2%,6%,-2,4.7µM*,9%
COc1ccc(C(CC(=O)c2ccccc2)CC(=O)c2ccccc2)cc1,2,-1%,-7%,24,?,?
Cc1ccc(OC(C)C(=O)N2CCc3ccccc32)cc1 (stereo not drawn),1,-1%,4%,-34,·,2.9µM*
O=C(COc1ccc(Cl)cc1)NNC(=O)c1cccnc1,2,1%,4%,-20,?,19%
Cc1ccccc1C(=O)c1cccn1CC(=O)NCCCN1CCCCC1,-5,-4%,-3%,-5,2%,10%
CCOC(=O)/C(C#N)=C/c1c(N2CCN(c3ccccc3)CC2)nc2c(C)cccn2c1=O,-1,2%,-5%,-4,?,?
CN1CCC(N(C)S(=O)(=O)c2ccc(NC(=O)COc3cccc(C(F)(F)F)c3)cc2)CC1,·,1%,·,·,13µM*,?
CCSC1=NC2(CCCCC2)Nc2sc3c(c21)CCCC3,-1,-3%,-2%,-8,2.6µM*,·
COc1ccc(Cc2nc3c4c(ncn3n2)Oc2ccc3ccccc3c2C4c2ccc(OC)c(OC)c2)cc1 (stereo not drawn),-3,2%,5%,-5,?,1.7µM*
C(=N\Nc1nc2ccccc2[nH]1)/C1CCCCC1,61*,12%,·,114*,?,?
Nc1ccccc1-c1nc2ccccc2[nH]1,45*,-13%,-71%,92*,117%,131%
CCN1C(=O)[C@H]2[C@@H](c3ccc(C)cc3)N3C(=O)N(c4ccc(C(F)(F)F)cc4)C(=O)[C@@]3(Cc3ccccc3)[C@H]2C1=O,3,-2%,19%,15,9%,?
CC(=O)Nc1c(C)nn(-c2ccc([N+](=O)[O-])cc2)c1C,-3,2%,1%,-5,?,-22%
O=C(COC(=O)c1ccccn1)NCc1cccs1,·,-1%,·,·,24%,0%
Cc1c(F)cccc1NS(=O)(=O)c1ccc(OCCNS(C)(=O)=O)cc1,6,0%,·,-6,?,13%
O=C(COc1cc(F)ccc1[N+](=O)[O-])N1N=C(c2cccs2)CC1c1ccco1 (stereo not drawn),·,5%,·,·,?,?
NS(=O)(=O)c1ccc(CCNC(=O)COC(=O)C2CCCN2C(=O)c2cccs2)cc1 (stereo not drawn),13,1%,-1%,-11,0%,-1%
CCCCC(=O)Nc1ccc(C(=O)N2CCN(C)CC2)cc1,3,0%,-10%,-2,·,33%
CCN(CC(=O)Nc1ccc(NC(C)=O)cc1)C(=O)c1ccc2c(c1)S(=O)(=O)N=C1CCCCCN12,·,2%,·,·,35%,-24%
CCCC(=O)N1CC(=O)Nc2ccc(C)cc2C1c1ccccc1 (stereo not drawn),6,3%,1%,26,7.4µM*,-30%
CN1CCN(C(=O)CCN2C(=O)/C(=C\c3ccccc3F)SC2=S)CC1,-2,0%,-7%,-15,12µM*,?
CC1=NN(c2ccccc2)C(=O)C1/C=C1\NC(=S)NC1=O (stereo not drawn),-3,0%,·,20,-47%,32%
CCN(CC)C(=O)COc1ccc(/C(C)=N/NC(=O)c2ccccc2Br)cc1,27,4%,·,22,?,-15%
SMILES,CHX counter,SARS PLP yeast,NS1 function inh,Shiga inhibitor,Pf growth 96h,Pf growth 48h
O=C1/C(=C\c2cccnc2)CCc2ccccc21,29*,-21%,-195%,67,0%,1%
COc1ccc(/C=C/C(=O)NC2CCCCCC2)cc1S(=O)(=O)N1CCOCC1,19*,12%,-1%,21,9.3µM*,?
O=C(NC(=S)N1CCCc2ccccc21)c1ccco1,33*,0%,10%,82*,-13%,148%
O=c1c(Cc2ccc(Cl)cc2Cl)c(O)ccn1Cc1ccc(Cl)cc1,-2,-25%,?,13,?,4.1µM*
CCCCNC(=O)c1ccc(N2CCOCC2)c(NS(=O)(=O)c2ccc(OC)cc2)c1,-4,7%,-28%,9,49%,7.4µM*
CCCCNC(=O)Nc1ccon1,11,-1%,-2%,-18,17%,9%
Cc1ccc2c(c1)cc1c(=O)n(CC(=O)NCCN3CCCC3)nc(C)n12,2,-3%,1%,1,9.3µM*,24%
O=C(c1ccc2c(=O)n(Cc3ccccc3)c(=S)[nH]c2c1)N1CCOCC1,-7,3%,-2%,-8,?,3%
N#CCN(C(=O)COC(=O)CCCNC(=O)c1ccc(Cl)cc1)c1ccccc1,·,4%,·,·,-23%,-38%
Nc1ccc(Cl)c[n+]1Cc1cccc2cccnc12,-5,2%,-2%,-2,?,10µM*
CCCNC(=O)c1cc(-c2ccc(O)cc2)on1,·,·,-35%,·,·,·
c1ccc(-c2cc(CSc3nc4ccccc4[nH]3)on2)cc1,14,-18%,3%,31,·,19%
CCOc1ccccc1CSc1nc2ccccc2[nH]1,19*,-39%,-12%,22,?,?
CCn1cc(CNC(=O)C2CCC(=O)N(C3CCCCCC3)C2)cn1 (stereo not drawn),18,8%,-6%,8,-13%,5%
CC(=O)c1cnc2cc(C)nn2c1C,-2,3%,2%,-4,?,47%
COc1ccccc1Nc1nc(N2CCOCC2)nc(N2CCOCC2)n1,-11,-5%,2%,12,10µM*,?
CSc1nc2ccsc2c(=O)n1-c1ccccc1,9,1%,-2%,-5,17%,-1%
Cc1[nH]c2ccccc2c1SCc1nnc(SCc2ccccc2)n1C,1,0%,-1%,-4,?,?
CCc1nccc2c1[nH]c1ccccc12,·,2%,·,·,?,0%
Cc1ccc(SCC(=O)O/N=C(\N)c2ccncc2)cc1,37*,-8%,-44%,41,-8%,8%
Nc1ccccc1SCC(=O)Nc1ccc2c(c1)OCCO2,37*,-4%,2%,87*,25%,112%
O=C(Nc1nc2ccccc2[nH]1)c1ccccc1F,-9,-32%,-15%,-23,10µM*,?
O=c1cc(-c2ccccc2)[nH]c2ccccc12,-3,-12%,-67%,7,2%,1.5µM*
